Assay results: PubChem BioAssay AID1053175 (ICCB-Longwood Screening Facility, Harvard Medical School, 2014)
“And” between values parts separate entries of the source, which are not always exact repeats. Equal values may be shown once. About 700 (0.21%) of roughly 330,000 compounds were called active.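 How the source made its calls: active means OD600 absorbance below the run mean of sample wells minus 3.6 SD, in any replicate (cut at about 0.56 in these data); inactive means the rest.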 The entries come from a sample that favours actives as a whole.

Assay: antibacterial activity against Escherichia coli – OD600, primary screen (AID 1053175)
Details: Escherichia coli growth, OD600, 23 h; active compounds read low

OD600 absorbance, inactive:
CCNC1CC(C)S(=O)(=O)c2sc(S(N)(=O)=O)cc21 (stereo not drawn) 0.681, Cc1nn(-c2ccccc2)c(C)c1C=NNC(=O)c1cc(-c2cccs2)[nH]n1 0.602, CNc1nc(C)nc(NN=Cc2ccccc2)n1 0.682, Cc1ccc(NC(=O)C=NOCC(=O)NCc2ccccc2Cl)cc1 0.705, C=CCSc1nsc(NC(=O)Nc2cccc(C(C)=O)c2)n1 0.61, CCOC(=O)C1C2COc3cc(OC)ccc3C2N2C(=O)CN(Cc3ccc(C)cc3)C(=O)[C@@]12C (stereo partly drawn) 0.699, COC(=O)C1CC2CCC(O)CC2N1Cc1ccc(C(F)(F)F)cc1 (stereo not drawn) 0.627 and 0.652, CCCN1CCn2c3c(c4cc(Br)ccc42)CCCC31 (stereo not drawn) 0.655, Cc1ccc(C(=O)NN=Cc2c[nH]c3ccccc23)o1 0.69, O=C(CC=NOCc1ccc([N+](=O)[O-])cc1)Nc1ccc(Br)cc1 0.631, Cc1ccc(NCC(=O)NN=Cc2ccc([N+](=O)[O-])o2)cc1 0.564, CCc1n[nH]c(=S)n1N=Cc1c(O)ccc2ccccc12 0.677, O=C(CCNS(=O)(=O)c1ccc(Br)cc1)NCC1CCCO1 (stereo not drawn) 0.66, CCc1noc(C)c1C(=O)NNC(=O)c1ccc(F)cc1 0.692, CN(C)c1ccc(C=NNC(=O)Cn2nnc3ccccc32)cc1 0.725, CC(=NNS(=O)(=O)c1ccc(Br)cc1)c1ccc(-n2ccnc2)cc1 0.734, CC1CN(C(C)CO)C(=O)c2cc(NC(=O)Cn3cnnn3)ccc2OC1CN(C)Cc1ccc(Cl)c(Cl)c1 (stereo not drawn) 0.734, COc1cc(C=NNC(=O)c2ccc(=O)[nH]n2)cc(OC)c1OC 0.774, C#CCOc1ccc(C=NNC(=O)c2cccnc2)cc1OCC 0.679, Cc1nnc(NCCO)c2ccccc12 0.66, CC(/C=C/c1ccccc1)=NNc1nc(C)cc(C)n1 0.667, ON=Cc1cccn1-c1nccs1 0.697, Cc1nc2ccccn2c1C(=O)NN=Cc1ccc2c(c1)OCO2 0.657

OD600 absorbance, active:
COc1c(N2CCN(C(=S)Nc3ccccc3F)C(C)C2)c(F)cc2c(=O)c(C(=O)O)cn(C3CC3)c12 (stereo not drawn) 0.071, CC(NCC(=O)Nc1cc(Cl)cc(Cl)c1)c1ccccc1 (stereo not drawn) 0.522, Cc1cccc(NC(=O)c2ccc([N+](=O)[O-])o2)c1 0.475, CCN1/C(=C/c2ccc3ccc(C)cc3[n+]2CC)Sc2ccccc21 0.506, Cc1c(CN2CCC(CO)(CCOc3ccccc3)CC2)[nH]c2ccc(Cl)cc12 0.527
